From PubChem BioAssay (Tox21)
“And” between values parts separate entries of the source, which are not always exact repeats. Identical values can stand only once. Records with an inconclusive call do not appear. A call without a number means that no potency is given here. Some compounds were tested as several samples or in several runs, with calls that do not always agree. The source made the active and inactive calls. Unless noted, calls follow the shape of the dose curve; as a rule, active = well fitted curve in the direction sought with a large enough effect in the repeat runs; inconclusive = weak or mixed curves; inactive = no such curve, though single readings can be large; an effect the other way counts as inactive or inconclusive.

Legend:
[1] = qHTS assay to identify small molecule agonists of the hypoxia (HIF-1) signaling pathway - cell viability counter screen (AID 1224844; calls by dose curve; also: nearly all actives have a fitted effect of over 50% in size; also: potency is read from the fitted curve at half-maximal effect)
Outline: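 CellTiter-Glo luminescence read-out, 30 min RT, taken in the same wells as the beta-lactamase HRE reporter assay; HRE-bla ME-180 cells, 0.5% dialyzed FBS, 17 hr compound treatment at 37C, 5% CO2.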

[2] = qHTS assay to identify small molecule agonists of H2AX (AID 1224845; active = well fitted activation curve with a large enough effect in the signal ratio in the repeat runs, not every such curve was filed as active; the % refers to the signal ratio)
Outline: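 Wild-type CHO-K1 cells plated overnight, then exposed 3 hr at 37C to compounds at 15 concentrations (0.76% DMSO). Lysed, then HTRF anti-pH2AX(S139)-cryptate/anti-H2AX-d2 detection after 24 hr at room temperature; emissions 665 and 620 nm.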

[3] = qHTS assay to identify small molecule agonists of the hypoxia (HIF-1) signaling pathway (AID 1224846; active = well fitted activation curve with a large enough effect in the signal ratio in the repeat runs, not every such curve was filed as active; the % refers to the signal ratio)
Outline: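 Beta-lactamase FRET read-out (CCF4-AM substrate) from ME-180 cells carrying an HRE-driven bla reporter, after 17 hrs compound exposure at 37C/5% CO2. Cells were seeded at 2,000 per well in 0.5% dialyzed FBS medium and preincubated 5 hrs.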

[4] = qHTS assay to identify small molecule agonists of H2AX - cell viability counter screen (AID 1224847; calls by dose curve; also: top concentration of the series differs between compounds; nearly all actives have a fitted effect of over 30% in size)
Outline: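 Viability of CHO-K1 (wild type) cells after 3 hr compound exposure was measured by CellTiter-Glo luminescence.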

[5] = qHTS RealTime-Glo MT Cell Viability Assay in HepG2 cells - 24 hour (AID 1224867); also: nearly all actives have a fitted effect of over 50% in size
Outline: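 HepG2 cells were seeded at 600 cells/well together with NanoLuc luciferase and a cell-permeant prosubstrate, preincubated 5 h at 37 C/5% CO2, then pin-dosed with compounds in DMSO. Nonlytic luminescence from viable cells was read at each time point.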

[6] = qHTS RealTime-Glo MT Cell Viability Assay in HEK293 cells - 32 hour (AID 1224868); also: nearly all actives have a fitted effect of over 50% in size; also: potency is read from the fitted curve at half-maximal effect
Outline: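 HEK293 cells were seeded at 600 cells/well together with NanoLuc luciferase and cell-permeant prosubstrate, preincubated 5 h at 37 C/5% CO2, then given compound in DMSO by pintool. Luminescence from viable-cell prosubstrate reduction was read repeatedly over 40 h.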

[7] = A CellTox Green Cytotoxicity Assay to monitor cytotoxicity in HEK293 cells - 0 hour (AID 1224869); also: nearly all actives have a fitted effect of over 50% in size
Outline: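 Read-out: fluorescence of a cell-impermeant cyanine dye staining DNA of dead cells, proportional to cytotoxicity. HEK293, 600 cells/well with reagent, compound (23 nL DMSO) added after 5 h; reads at 0, 8, 16, 24, 32, 40 h.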

[8] = qHTS RealTime-Glo MT Cell Viability Assay in HepG2 cells - 40 hour (AID 1224870); also: nearly all actives have a fitted effect of over 50% in size
Outline: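 HepG2 cells mixed with RealTime-Glo MT reagents (NanoLuc plus cell-permeant prosubstrate) were seeded at 600 cells/well, incubated 5 h at 37 C/5% CO2, then pinned with compounds in DMSO; nonlytic luminescence tracked viability during 40 h treatment.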

[9] = qHTS assay to identify small molecule antagonists of the estrogen related receptor (ERR) signaling pathway from Tox21 library (AID 1224848); also: nearly all actives have a fitted effect of over 50% in size; also: potency is read from the fitted curve at half-maximal effect
Outline: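 First, 2,000 ERR cells per well were plated and held 6 h at 37 C/5% CO2. Next, compounds in DMSO were pinned in and left 18 h at 37 C. Finally, ONE-Glo was added and luminescence read after 30 min at room temperature.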

Row | SMILES | Potency [1] | Potency [2] | outcome [3] | Potency [4] | Potency [5] | Potency [6] | Potency [7] | Potency [8] | Potency [9]
1 | CCc1cccc(CC)c1N | inactive | inactive | inactive | inactive | inactive | inactive | inactive | inactive | 
2 | CN1Cc2c(N)cccc2C(c2ccccc2)C1 (stereo not given) | inactive | inactive |  | inactive | inactive | inactive | inactive | inactive | 
3 | CC(CN1c2ccccc2Sc2ccccc21)N(C)C (stereo not given) | 39.3 µM (active) | inactive |  |  |  | 39.3 µM (active) and 43.6 µM (active) and 6.01 µM (active) | inactive | inactive | 61.8 µM (active) and 68.6 µM (active) and inactive
4 | CC(=O)C(C)C | inactive | inactive | inactive | inactive | inactive | inactive | inactive | inactive | 
5 | CC(=O)OC/C=C(\C)CCC=C(C)C | inactive | inactive | inactive | inactive |  | inactive | inactive | inactive | 
6 | CN1CCCC1=O | inactive | inactive | inactive | inactive |  | inactive | inactive | inactive | 
7 | CCn1cc(C(=O)O)c(=O)c2cc3c(cc21)OCO3 | inactive | inactive |  | inactive |  | inactive | inactive | inactive | 
8 | Cc1ccc(C)c(S(=O)(=O)O)c1 | inactive | inactive | inactive | inactive |  | inactive | inactive | inactive | 
9 | CC(C)(CO)CO | inactive |  | inactive | inactive | inactive | inactive | inactive | inactive | inactive
10 | CC(=O)c1nccs1 | inactive | inactive | inactive | inactive | inactive | inactive | inactive | inactive | 
11 | CC(=O)OCCC(C)C | inactive |  | inactive | inactive |  | inactive | inactive | inactive | inactive
12 | Cc1ccccc1Cl | inactive |  | inactive | inactive |  | inactive | inactive | inactive | 
13 | Brc1ccc(Oc2ccc(Br)cc2)cc1 | inactive |  | inactive | inactive | inactive | inactive | inactive | inactive | 
14 | CC[N+](CC)(CC(=O)Nc1c(C)cccc1C)Cc1ccccc1 | inactive |  | inactive | inactive | inactive | inactive | inactive | inactive | 
15 | N[C@@H](Cc1cc(I)c(Oc2ccc(O)c(I)c2)c(I)c1)C(=O)O | inactive |  | inactive | inactive |  | inactive | inactive | inactive | 
